Laboratory results as given in ChEMBL document CHEMBL1961873, “Compounds: GSK PKIS; Assays: Nanosyn kinase panel” (2012).
Where “and” joins values, the source holds several entries; their conditions need not be identical. Equal values may be shown once.

What was measured:
[1] = biological target: MAP/microtubule affinity-regulating kinase 3 (Homo sapiens) (UniProt P27448); conditions: at 1 µM;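 note: reported values are averaged percent inhibition of MARK3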
[2] = biological target: T1, MAP/microtubule affinity-regulating kinase 4 (Homo sapiens) (UniProt Q96L34); conditions: at 0.1 µM
T1 sequence (whole entry): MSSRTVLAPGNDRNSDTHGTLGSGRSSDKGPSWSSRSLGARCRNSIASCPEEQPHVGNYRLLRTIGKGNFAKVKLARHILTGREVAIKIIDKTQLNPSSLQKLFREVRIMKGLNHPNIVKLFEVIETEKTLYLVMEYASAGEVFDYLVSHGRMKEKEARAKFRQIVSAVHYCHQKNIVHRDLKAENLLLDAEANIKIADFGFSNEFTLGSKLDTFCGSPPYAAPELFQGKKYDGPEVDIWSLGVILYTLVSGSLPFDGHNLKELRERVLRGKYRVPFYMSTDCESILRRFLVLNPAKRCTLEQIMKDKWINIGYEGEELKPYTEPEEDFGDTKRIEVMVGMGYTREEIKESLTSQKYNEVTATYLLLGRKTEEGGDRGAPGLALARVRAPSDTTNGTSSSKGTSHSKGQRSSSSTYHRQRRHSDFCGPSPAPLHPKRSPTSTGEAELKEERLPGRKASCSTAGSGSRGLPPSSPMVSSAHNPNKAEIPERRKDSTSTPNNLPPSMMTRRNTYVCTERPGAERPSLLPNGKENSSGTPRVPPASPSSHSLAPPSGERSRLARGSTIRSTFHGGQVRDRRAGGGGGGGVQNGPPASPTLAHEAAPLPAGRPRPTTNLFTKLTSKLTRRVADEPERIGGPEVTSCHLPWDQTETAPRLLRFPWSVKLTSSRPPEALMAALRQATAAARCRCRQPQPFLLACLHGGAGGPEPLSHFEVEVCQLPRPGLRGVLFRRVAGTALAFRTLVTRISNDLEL

[3] = biological target: T1, MAP/microtubule affinity-regulating kinase 4 (Homo sapiens); conditions: at 1 µM
[4] = biological target: Maternal embryonic leucine zipper kinase (Homo sapiens) (UniProt Q14680); conditions: at 0.1 µM
[5] = biological target: Maternal embryonic leucine zipper kinase (Homo sapiens) (UniProt Q14680); conditions: at 1 µM
[6] = biological target: MAP kinase-interacting serine/threonine-protein kinase 1 (Homo sapiens) (UniProt Q9BUB5); conditions: at 0.1 µM
[7] = biological target: MAP kinase-interacting serine/threonine-protein kinase 1 (Homo sapiens) (UniProt Q9BUB5); conditions: at 1 µM
[8] = biological target: MAP kinase-interacting serine/threonine-protein kinase 2 (Homo sapiens) (UniProt Q9HBH9); conditions: at 0.1 µM
[9] = biological target: MAP kinase-interacting serine/threonine-protein kinase 2 (Homo sapiens) (UniProt Q9HBH9); conditions: at 1 µM
[10] = biological target: Serine/threonine-protein kinase MARK2 (Homo sapiens) (UniProt Q7KZI7); conditions: at 0.1 µM
[11] = biological target: Serine/threonine-protein kinase MARK2 (Homo sapiens) (UniProt Q7KZI7); conditions: at 1 µM
[12] = biological target: PAS domain-containing serine/threonine-protein kinase (Homo sapiens) (UniProt Q96RG2); conditions: at 0.1 µM
[13] = biological target: PAS domain-containing serine/threonine-protein kinase (Homo sapiens) (UniProt Q96RG2); conditions: at 1 µM
[14] = biological target: Phosphorylase b kinase gamma catalytic chain, skeletal muscle/heart isoform (Homo sapiens) (UniProt Q16816); conditions: at 0.1 µM
[15] = biological target: Phosphorylase b kinase gamma catalytic chain, skeletal muscle/heart isoform (Homo sapiens) (UniProt Q16816); conditions: at 1 µM
[16] = biological target: T2, Phosphorylase b kinase gamma catalytic chain, liver/testis isoform (Homo sapiens) (UniProt P15735); conditions: at 0.1 µM
T2 sequence (whole entry): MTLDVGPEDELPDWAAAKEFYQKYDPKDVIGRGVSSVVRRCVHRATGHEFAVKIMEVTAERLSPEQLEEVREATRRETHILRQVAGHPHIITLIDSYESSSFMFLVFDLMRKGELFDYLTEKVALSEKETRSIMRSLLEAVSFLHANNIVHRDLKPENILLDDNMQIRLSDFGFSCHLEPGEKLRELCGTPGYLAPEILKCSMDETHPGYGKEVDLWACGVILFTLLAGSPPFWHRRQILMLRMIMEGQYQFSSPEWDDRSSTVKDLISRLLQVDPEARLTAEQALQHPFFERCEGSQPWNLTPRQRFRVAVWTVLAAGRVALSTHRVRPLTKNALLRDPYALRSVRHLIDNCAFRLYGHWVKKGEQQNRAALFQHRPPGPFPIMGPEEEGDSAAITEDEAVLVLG

[17] = biological target: T2, Phosphorylase b kinase gamma catalytic chain, liver/testis isoform (Homo sapiens); conditions: at 1 µM
[18] = biological target: Serine/threonine-protein kinase pim-1 (Homo sapiens) (UniProt P11309); conditions: at 0.1 µM
[19] = biological target: Serine/threonine-protein kinase pim-1 (Homo sapiens) (UniProt P11309); conditions: at 1 µM
[20] = biological target: Serine/threonine-protein kinase pim-2 (Homo sapiens) (UniProt Q9P1W9); conditions: at 0.1 µM;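 note: reported value is the mean percent inhibition of PIM2, measured in the GSK PKIS kinase inhibitor set screen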
Serine/threonine-protein kinase pim-2 (Homo sapiens), sequence (Q9P1W9 whole entry, looked up): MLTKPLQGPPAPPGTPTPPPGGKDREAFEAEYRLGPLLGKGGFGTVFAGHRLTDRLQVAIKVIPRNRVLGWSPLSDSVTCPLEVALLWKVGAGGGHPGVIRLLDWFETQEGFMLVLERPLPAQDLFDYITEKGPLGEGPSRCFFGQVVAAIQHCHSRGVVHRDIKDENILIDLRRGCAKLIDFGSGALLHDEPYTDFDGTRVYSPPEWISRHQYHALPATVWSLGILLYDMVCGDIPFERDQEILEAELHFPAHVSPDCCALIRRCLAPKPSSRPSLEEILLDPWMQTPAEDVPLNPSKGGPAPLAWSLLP

MAP kinase-interacting serine/threonine-protein kinase 1 (Homo sapiens), sequence (Q9BUB5 whole entry, looked up): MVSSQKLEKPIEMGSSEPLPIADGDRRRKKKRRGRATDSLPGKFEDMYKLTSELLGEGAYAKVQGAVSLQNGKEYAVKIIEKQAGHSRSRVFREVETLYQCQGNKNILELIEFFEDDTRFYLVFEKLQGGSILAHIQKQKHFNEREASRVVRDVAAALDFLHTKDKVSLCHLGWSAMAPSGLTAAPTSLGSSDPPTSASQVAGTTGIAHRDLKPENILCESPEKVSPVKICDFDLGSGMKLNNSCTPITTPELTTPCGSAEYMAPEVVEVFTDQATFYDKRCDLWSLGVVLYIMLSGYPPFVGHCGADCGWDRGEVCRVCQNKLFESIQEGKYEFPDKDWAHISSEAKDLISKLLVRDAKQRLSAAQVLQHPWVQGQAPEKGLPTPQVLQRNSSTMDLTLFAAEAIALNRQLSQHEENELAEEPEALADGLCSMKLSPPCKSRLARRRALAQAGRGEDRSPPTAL
PAS domain-containing serine/threonine-protein kinase (Homo sapiens), sequence (Q96RG2 whole entry, the tested form may be a part, canonical isoform): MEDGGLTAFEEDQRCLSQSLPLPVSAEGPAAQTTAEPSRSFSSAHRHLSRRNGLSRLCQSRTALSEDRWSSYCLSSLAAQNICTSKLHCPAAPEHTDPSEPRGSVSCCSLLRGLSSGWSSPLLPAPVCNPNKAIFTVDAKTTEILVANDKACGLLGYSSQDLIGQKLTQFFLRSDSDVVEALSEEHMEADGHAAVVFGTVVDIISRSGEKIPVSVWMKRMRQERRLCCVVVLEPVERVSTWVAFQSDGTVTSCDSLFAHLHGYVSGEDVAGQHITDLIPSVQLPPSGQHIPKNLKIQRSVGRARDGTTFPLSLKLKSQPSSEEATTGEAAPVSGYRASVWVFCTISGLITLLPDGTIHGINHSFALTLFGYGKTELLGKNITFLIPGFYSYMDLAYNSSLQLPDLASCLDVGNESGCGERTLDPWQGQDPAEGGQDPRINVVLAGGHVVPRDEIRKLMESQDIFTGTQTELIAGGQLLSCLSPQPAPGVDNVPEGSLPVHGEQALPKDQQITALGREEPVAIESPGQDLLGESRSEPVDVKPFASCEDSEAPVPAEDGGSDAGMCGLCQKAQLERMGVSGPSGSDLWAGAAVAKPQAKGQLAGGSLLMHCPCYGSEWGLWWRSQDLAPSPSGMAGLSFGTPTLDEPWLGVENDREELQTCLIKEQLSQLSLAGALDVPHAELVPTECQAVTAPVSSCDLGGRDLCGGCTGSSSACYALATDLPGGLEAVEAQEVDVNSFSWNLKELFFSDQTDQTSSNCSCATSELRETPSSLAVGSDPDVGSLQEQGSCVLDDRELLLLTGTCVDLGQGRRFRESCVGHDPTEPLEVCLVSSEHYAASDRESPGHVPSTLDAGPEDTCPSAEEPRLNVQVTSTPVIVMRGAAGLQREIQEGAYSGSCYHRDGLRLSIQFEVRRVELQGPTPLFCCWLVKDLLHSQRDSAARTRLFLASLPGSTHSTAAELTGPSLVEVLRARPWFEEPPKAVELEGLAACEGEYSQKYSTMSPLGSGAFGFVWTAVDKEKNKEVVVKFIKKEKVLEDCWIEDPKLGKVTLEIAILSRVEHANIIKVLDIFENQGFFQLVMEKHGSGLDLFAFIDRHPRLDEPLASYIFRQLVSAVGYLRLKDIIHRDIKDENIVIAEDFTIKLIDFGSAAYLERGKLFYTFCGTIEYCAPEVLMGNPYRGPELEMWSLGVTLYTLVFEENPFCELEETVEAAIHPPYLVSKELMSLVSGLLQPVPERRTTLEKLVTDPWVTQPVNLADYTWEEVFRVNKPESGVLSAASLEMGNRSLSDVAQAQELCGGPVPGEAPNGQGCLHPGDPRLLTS
MAP kinase-interacting serine/threonine-protein kinase 2 (Homo sapiens), sequence (Q9HBH9 whole entry, looked up): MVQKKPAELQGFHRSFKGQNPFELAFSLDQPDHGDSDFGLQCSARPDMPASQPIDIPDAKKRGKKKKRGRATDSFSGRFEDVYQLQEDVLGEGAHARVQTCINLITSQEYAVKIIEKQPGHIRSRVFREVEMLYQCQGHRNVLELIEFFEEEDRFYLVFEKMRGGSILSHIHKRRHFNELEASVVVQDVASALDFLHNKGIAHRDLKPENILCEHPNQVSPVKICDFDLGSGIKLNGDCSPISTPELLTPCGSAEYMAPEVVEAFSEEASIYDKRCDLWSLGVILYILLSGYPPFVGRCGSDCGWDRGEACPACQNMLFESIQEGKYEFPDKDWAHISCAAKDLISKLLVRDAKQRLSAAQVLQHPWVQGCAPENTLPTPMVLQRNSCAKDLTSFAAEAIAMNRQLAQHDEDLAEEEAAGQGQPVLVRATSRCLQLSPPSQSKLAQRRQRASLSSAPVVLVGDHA
Serine/threonine-protein kinase MARK2 (Homo sapiens), sequence (Q7KZI7 whole entry, the tested form may be a part): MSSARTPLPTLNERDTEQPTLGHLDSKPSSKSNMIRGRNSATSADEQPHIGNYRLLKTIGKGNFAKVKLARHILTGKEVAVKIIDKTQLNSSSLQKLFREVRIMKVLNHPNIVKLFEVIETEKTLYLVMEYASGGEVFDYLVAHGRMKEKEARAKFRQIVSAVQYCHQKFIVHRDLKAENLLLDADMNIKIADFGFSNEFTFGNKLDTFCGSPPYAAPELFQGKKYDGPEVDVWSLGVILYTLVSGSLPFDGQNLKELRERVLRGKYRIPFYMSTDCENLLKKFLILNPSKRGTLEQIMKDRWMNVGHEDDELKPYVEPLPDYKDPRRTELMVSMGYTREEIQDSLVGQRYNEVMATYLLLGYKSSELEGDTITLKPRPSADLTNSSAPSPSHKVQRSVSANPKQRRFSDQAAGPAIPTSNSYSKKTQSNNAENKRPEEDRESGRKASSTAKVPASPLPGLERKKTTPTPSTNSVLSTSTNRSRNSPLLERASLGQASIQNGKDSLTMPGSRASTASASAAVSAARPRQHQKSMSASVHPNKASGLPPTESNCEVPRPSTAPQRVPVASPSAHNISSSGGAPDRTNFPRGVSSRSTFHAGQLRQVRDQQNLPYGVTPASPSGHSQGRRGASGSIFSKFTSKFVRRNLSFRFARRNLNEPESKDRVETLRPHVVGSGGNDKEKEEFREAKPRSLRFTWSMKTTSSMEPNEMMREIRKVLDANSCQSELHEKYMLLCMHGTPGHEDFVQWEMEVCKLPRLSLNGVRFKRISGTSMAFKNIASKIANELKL
MAP/microtubule affinity-regulating kinase 3 (Homo sapiens), sequence (P27448 whole entry, looked up): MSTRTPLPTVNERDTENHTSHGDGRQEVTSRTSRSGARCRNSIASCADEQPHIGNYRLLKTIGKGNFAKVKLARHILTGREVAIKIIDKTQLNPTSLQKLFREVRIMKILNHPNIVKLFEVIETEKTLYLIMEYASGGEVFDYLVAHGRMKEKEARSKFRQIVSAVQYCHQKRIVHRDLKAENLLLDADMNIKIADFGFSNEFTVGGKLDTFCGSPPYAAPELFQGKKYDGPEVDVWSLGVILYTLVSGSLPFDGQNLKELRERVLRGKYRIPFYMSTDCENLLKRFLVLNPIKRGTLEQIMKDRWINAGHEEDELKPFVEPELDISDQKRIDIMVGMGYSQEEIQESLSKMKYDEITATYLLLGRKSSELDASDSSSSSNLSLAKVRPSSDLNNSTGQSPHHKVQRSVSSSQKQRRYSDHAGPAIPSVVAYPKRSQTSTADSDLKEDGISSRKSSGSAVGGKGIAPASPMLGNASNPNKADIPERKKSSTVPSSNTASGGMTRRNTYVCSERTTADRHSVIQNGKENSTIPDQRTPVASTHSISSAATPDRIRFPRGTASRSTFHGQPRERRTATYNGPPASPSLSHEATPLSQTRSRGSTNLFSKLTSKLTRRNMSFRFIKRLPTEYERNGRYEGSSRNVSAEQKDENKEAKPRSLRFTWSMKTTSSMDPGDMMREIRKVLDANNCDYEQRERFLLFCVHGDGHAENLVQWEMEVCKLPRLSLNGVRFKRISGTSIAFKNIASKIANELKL
Maternal embryonic leucine zipper kinase (Homo sapiens), sequence (Q14680 whole entry, looked up): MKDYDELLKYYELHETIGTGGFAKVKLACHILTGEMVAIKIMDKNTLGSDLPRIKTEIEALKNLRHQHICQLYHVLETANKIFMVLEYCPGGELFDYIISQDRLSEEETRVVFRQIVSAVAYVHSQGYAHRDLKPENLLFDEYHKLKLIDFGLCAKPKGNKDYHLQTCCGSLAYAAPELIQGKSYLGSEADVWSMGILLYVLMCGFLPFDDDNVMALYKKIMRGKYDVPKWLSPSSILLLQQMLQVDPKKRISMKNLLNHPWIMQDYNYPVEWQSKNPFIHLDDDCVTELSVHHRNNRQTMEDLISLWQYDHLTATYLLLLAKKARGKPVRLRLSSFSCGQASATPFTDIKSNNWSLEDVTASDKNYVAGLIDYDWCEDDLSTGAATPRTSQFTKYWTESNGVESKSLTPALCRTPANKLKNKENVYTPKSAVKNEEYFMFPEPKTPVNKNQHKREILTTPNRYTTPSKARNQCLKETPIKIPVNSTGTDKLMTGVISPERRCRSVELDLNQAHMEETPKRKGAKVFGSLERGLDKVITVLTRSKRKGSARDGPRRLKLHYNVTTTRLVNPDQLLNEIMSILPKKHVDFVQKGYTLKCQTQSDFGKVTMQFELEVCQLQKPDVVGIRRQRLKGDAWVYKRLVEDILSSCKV

Compound	inhibition [1]	inhibition [2]	inhibition [3]	inhibition [4]	inhibition [5]	inhibition [6]	inhibition [7]	inhibition [8]	inhibition [9]	inhibition [10]	inhibition [11]	inhibition [12]	inhibition [13]	inhibition [14]	inhibition [15]	inhibition [16]	inhibition [17]	inhibition [18]	inhibition [19]	inhibition [20]
Cn1c(-c2nonc2N)nc2cnccc21	9.08%	1.25%	3.94%	7.95%	22.1%	3.39%	7.55%	2.67%	16.9%	0.44%	4.69%	0.4%	-0.76%	1.82%	0.15%	4.05%	1.59%	2.15%	16.4%	-0.31%
COc1ccc2ncn(-c3cc(O[C@H](C)c4ccccc4C(F)(F)F)c(C(N)=O)s3)c2c1	1.97%	-0.65%	5.41%	-0.14%	2.51%	-0.15%	3.25%	0.74%	4.03%	0.4%	4.83%	-0.55%	0.78%	1.28%	3.44%	-1.44%	0.1%	1.71%	7.56%	-0.14%
O=C(Nc1n[nH]c2nnc(-c3cccnc3)cc12)C1CC1	1.25%	0.54%	0.56%	-0.51%	1.48%	0.68%	-0.29%	0.77%	2.11%	0.83%	1.5%	1.31%	0.02%	0.1%	-0.03%	-1.23%	-1.9%	26.1%	74.5%	4.25%
CNC(=O)c1ncccc1Nc1nc(Nc2cc3c(cc2OC)CCCN3C(=O)CN(C)C)nc2[nH]ccc12	3.77%	2.04%	4.01%	3.77%	18.2%	2.12%	3.28%	1.22%	1.54%	2.14%	4.82%	0.42%	-3.51%	5.77%	26.6%	5.37%	3.8%	18.9%	65.9%	1.04%
COc1ccccc1-c1cc(/C=C2\C(=O)Nc3ncc(Br)cc32)cc(Br)c1O	1.27%	2.01%	5.18%	4.33%	8.21%	4.21%	11.7%	7.61%	40.1%	-0.96%	2.22%	-1.52%	-3.29%	3.58%	7.04%	4.87%	3.85%	0.14%	3.18%	0.1%
CN1CCN(Cc2ccc(-c3cc4ncnc(Nc5ccc(OCc6cccc(F)c6)c(Cl)c5)c4s3)o2)CC1	2.84% and 0.44%	1.62% and 1.87%	3.52% and 3.32%	4.83% and 3.2%	6.62% and 9.42%	3.21% and 7.2%	18.6% and 22%	-0.2% and 3.49%	9.13% and 14.2%	0.8% and 0.26%	2.8% and -1.69%	1.09% and -0.73%	0.63% and 0.18%	4.48%	6.3% and 12.4%	3.47% and 7.21%	2.85% and 9.87%	-0.54% and 0.21%	1.02% and 0.98%	-0.52% and 0.67%
CS(=O)(=O)Nc1ccc(-c2cc(-c3ccccc3)cc(C(N)=O)c2N)cc1	0.12%	0.69%	0.98%	3.07%	7.77%	1.45%	4.03%	-0.47%	3.27%	-0.25%	4.64%	-0.01%	-0.36%	1.44%	4.26%	1.4%	0.02%	0.69%	1.67%	-0.48%
CNC(=O)c1cncc(/C=C/c2ccccc2C)c1	6.03%	1.26%	3.49%	1.3%	4.29%	4.95%	29.4%	2.12%	14.9%	1.19%	0.45%	0.44%	0.95%	4.3%	7.61%	6.36%	7.42%	0.05%	2.22%	0.15%
Nc1nccc(-c2c(-c3ccc(F)cc3)ncn2C2CCNCC2)n1	0.65% and -2.22%	-0.05% and 0.87%	0.67% and 0.98%	-3.33% and -1.76%	4.7% and 0.94%	-0.09% and 1.2%	12.4% and 3.16%	0.4% and 0.49%	4.75% and 1.44%	0.15% and 0.08%	1.75% and 0.35%	-0.64% and -0.39%	-0.63% and -0.93%	-0.27% and 1.11%	2.04% and 1.58%	-6.47% and 0.35%	-6.27% and -1.71%	0.29% and -0.7%	7.06% and -0.6%	-0.19% and 0.2%
c1ccc(-c2n[nH]cc2-c2ccnc(-c3ccc(OCCn4ccnc4)cc3)c2)nc1	6.87%	1.49%	3.83%	2.12%	27.2%	0.75%	5.94%	0.5%	7.2%	-0.46%	-0.66%	-0.73%	-0.48%	2.85%	6.86%	-0.35%	3.4%	0.32%	0.45%	0.56%
O=C1Nc2ccccc2/C1=C1\CCc2cc(O)ccc21	40.1%	7.29%	33.1%	11.1%	56.8%	3.12%	7.84%	2.73%	15.9%	5.04%	24%	0.2%	-1.25%	9.05%	40.6%	6.64%	9.59%	2.37%	10.2%	-0.2%
COc1cccc(Nc2nccc(-c3cnn4ncccc34)n2)c1	29.6%	0.65%	17.3%	5.16%	52.3%	2.14%	11.3%	3.27%	22.7%	1.23%	21.4%	-0.19%	-1.63%	2.67%	27.6%	4.4%	18.8%	0.85%	6.56%	0.37%
CCN1CCC(C(=O)Nc2n[nH]c3nnc(-c4cccc(F)c4F)cc23)CC1	1.76%	0.44%	2.52%	-1.02%	-1.79%	1.56%	3.13%	0.51%	1.47%	-2.48%	1.95%	1.35%	0.26%	1.99%	4.68%	-0.86%	-1.05%	-0.82%	0.91%	0.04%
